Shown are actives, neighbours in structure and some others; about 8.5% of the full set was active somewhere.
ALDH1A1 inh: qHTS Assay for Inhibitors of Aldehyde Dehydrogenase 1 (ALDH1A1) | Aldehyde dehydrogenase 1A1 (Homo sapiens), P00352 | Purified ALDH1A1, NADH fluorescence, propionaldehyde substrate | Potency, µM (series often up to 75.3 µM), actives largely listed as inhibitors | 220,000 compounds, 7.3% hits
Sfp inh: qHTS Assay for Inhibitors of Bacillus subtilis Sfp phosphopantetheinyl transferase (PPTase); 4'-phosphopantetheinyl transferase ffp (Bacillus subtilis), Q9F4F7; Biochemical Sfp PPTase activity, qHTS; Potency, µM, actives largely listed as inhibitors; AID 1490, 2009; 310,000 compounds, 3.5% hits; active = well fitted curve in the direction sought with a large enough effect; inconclusive = small, poorly fitted or top-dose-only effect, or another doubt; inactive = no such curve, though single readings can be large; an effect the other way counts as inactive or inconclusive;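 also: the enzyme is Sfp with the accession as filed and its product quenches rhodamine fluorescence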
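Fluorescence-quenching assay with 15 nM Sfp, 5 uM rhodamine-CoA and 12.5 uM BHQ-2-labelled ybbR peptide in pH 7.6 Hepes/MgCl2 buffer. Enzyme was pre-incubated with compound for 15 min at room temperature. Rate was taken from the 30-min fluorescence change (525/598 nm).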
Coupling enz: qHTS Assay for Inhibitors of Fructose-1,6-bisphosphate Aldolase from Giardia Lamblia: Coupling assay counterscreen; 290,000 compounds, 0.67% hits; activity change, negative = inhibition, % at 58.2 µM, hits read low; coupling enzyme system counterscreen, AmpLite Red fluorescence; in the data active = activity change below about -30%
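Coupling enzymes only (glyceraldehyde-3-phosphate) + compound, at 57.5 uM final, 10 min RT; add substrate/coupling/AmpLite Red mix, 20 min RT; fluorescence ex 525/em 598 nm. Actives flag coupling-system interference.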
NPSR antagonist: qHTS Assay for Antagonists of the Neuropeptide S Receptor: cAMP Signal Transduction. Potency, µM (titrated, usually from 38.3 µM), most hits filed as inhibitors. 220,000 compounds, 1% hits. Q6W5P4. CHO-NPSR cells, cAMP TR-FRET, antagonist mode; active = well fitted curve in the direction sought with a large enough effect; inconclusive = small, poorly fitted or top-dose-only effect, or another doubt; inactive = no such curve, though single readings can be large; an effect the other way counts as inactive or inconclusive; also: nearly all actives have a fitted effect of over 50% in size
Target sequence (Q6W5P4 whole entry, looked up): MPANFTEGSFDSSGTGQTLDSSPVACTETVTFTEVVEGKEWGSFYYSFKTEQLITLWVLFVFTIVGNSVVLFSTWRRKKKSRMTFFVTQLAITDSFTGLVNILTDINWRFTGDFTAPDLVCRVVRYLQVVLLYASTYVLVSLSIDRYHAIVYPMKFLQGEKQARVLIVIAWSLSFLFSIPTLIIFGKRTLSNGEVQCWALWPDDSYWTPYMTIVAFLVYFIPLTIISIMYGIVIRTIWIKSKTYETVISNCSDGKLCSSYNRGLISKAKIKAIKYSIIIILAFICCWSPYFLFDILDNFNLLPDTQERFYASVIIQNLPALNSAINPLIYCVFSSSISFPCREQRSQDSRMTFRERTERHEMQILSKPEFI
JMJD2E inh: qHTS Assay for Inhibitors of Human Jumonji Domain Containing 2E (JMJD2E); Lysine-specific demethylase 4E (Homo sapiens), B2RXH2; JMJD2E catalytic domain, FDH-coupled NADH fluorescence (FDH is formaldehyde dehydrogenase); Potency, µM (series often up to 57.1 µM), hits mostly inhibitors; 230,000 compounds, 1.6% hits; AID 2147, 2009; also: nearly all actives have a fitted effect of over 50% in size
RGS12 GoLoco inh: qHTS Assay for Inhibitors of RGS12 GoLoco Motif Activity (Red Fluorophore). Guanine nucleotide-binding protein G(i) subunit alpha-1 (Homo sapiens), P63096. Gai1:RGS12 GoLoco peptide FP, rhodamine, 10 min. Potency, µM (titrated, usually from 61.6 µM), usual class: inhibitors. 230,000 compounds, 0.44% hits. AID 880, 2007; active = well fitted inhibition curve with a large enough effect, not every such curve was filed as active; inactive = no such curve, though single readings can be large or run the other way; also: nearly all actives have a fitted effect of over 30% in size
Target sequence (P63096 whole entry, looked up): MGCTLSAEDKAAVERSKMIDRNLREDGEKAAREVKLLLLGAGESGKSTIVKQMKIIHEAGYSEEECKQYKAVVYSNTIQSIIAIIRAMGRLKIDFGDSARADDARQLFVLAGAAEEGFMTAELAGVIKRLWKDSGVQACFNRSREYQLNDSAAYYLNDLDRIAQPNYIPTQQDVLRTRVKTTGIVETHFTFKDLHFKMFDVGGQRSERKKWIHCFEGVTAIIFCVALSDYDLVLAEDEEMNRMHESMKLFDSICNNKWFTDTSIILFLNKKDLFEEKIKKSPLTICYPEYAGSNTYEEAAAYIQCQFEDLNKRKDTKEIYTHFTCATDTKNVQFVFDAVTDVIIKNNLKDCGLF
Large screens that a line does not name were inactive; ! = not confirmed by another sample. Unless noted, calls follow the shape of the dose curve; as a rule, active = well fitted inhibition curve with a large enough effect (not every such curve was filed as active); inconclusive = small, poorly fitted or top-dose-only effect, or another doubt; inactive = no such curve, though single readings can be large or run the other way.

CCOC(=O)c1sc(C)c2c1NC(c1ccc(Cl)cc1)NC2=O (configuration not stated)	NPSR antagonist inconclusive, JMJD2E inh inconclusive
CCN(CC)c1ccc(NC(=O)COc2ccccc2C)cc1S(=O)(=O)Nc1ccccc1OC	ALDH1A1 inh 11.9µM, Sfp inh 20µM
COc1cc(/C=N/NC(=S)NC2CC3CCC2C3)ccc1O (configuration not stated)	ALDH1A1 inh 18µM, NPSR antagonist inconclusive
O=C(CCN1C(=O)C2C3C=CC(C3)C2C1=O)N1CCN(c2ccccc2Cl)CC1 (configuration not stated)	ALDH1A1 inh 2µM
CCCOc1cccc(C(=O)N/N=C/c2ccoc2)c1	none (no result: ALDH1A1 inh, Coupling enz, NPSR antagonist, JMJD2E inh, RGS12 GoLoco inh)
CCOC(=O)c1cc2c(nc1NC(=S)Nc1ccccc1)CC(C)(C)OC2	ALDH1A1 inh 14µM
CCCc1c(OCC(O)COc2ccc3c(=O)cc(C(=O)O)oc3c2CCC)ccc(C(C)=O)c1O (configuration not stated)	none (no result: NPSR antagonist, JMJD2E inh)
CCCOC1(NC(=O)c2ccccc2)C(C)=CC(=O)C=C1C	Sfp inh 56.2µM
COc1cccc(C(=O)Oc2ccccc2/C=C\C(=O)c2cc3ccccc3o2)c1	Sfp inh inconclusive, NPSR antagonist inconclusive
O=C(NC(=S)Nc1ccc(F)cc1)c1ccc2c(c1)OCCO2	ALDH1A1 inh 12.6µM
NS(=O)(=O)c1ccc(CCNC(=O)CSc2nc3ccccc3c(=O)n2CCC(=O)N2CCCCC2)cc1	ALDH1A1 inh 7.94µM
COc1ccc2c(c1)C(=O)C(=O)N2	ALDH1A1 inh 22.4µM
COc1ccccc1S(=O)(=O)Nc1cc(S(=O)(=O)N2CCCCC2)ccc1N1CCOCC1	ALDH1A1 inh 13µM
Nn1c(=S)[nH]nc(Cc2ccc(O)cc2)c1=O	ALDH1A1 inh inconclusive, Sfp inh 15.8µM, JMJD2E inh inconclusive
CC1=CC(=O)C=C(C)C1=NOc1ccccc1[N+](=O)[O-]	ALDH1A1 inh inconclusive, Sfp inh 5.62µM, Coupling enz -36.6
CCCCNC(=O)c1ccc(N2CCOCC2)c(NS(=O)(=O)c2ccc(OC)cc2)c1	ALDH1A1 inh 8.9µM
CCCCC[n+]1ccn(-c2nc3ccccc3nc2[N-]S(=O)(=O)c2ccccc2)c1	Sfp inh 35µM, JMJD2E inh inconclusive (no result: ALDH1A1 inh)
O=C(c1ccccc1)c1ccc(-c2ccc(O)cc2)cc1	none
CN1CCN(c2ncc3nc(-c4ccccc4)c(=O)n(CCC#N)c3n2)CC1	ALDH1A1 inh inconclusive (no result: NPSR antagonist, JMJD2E inh)
CCn1c(O)c(N=NC2=NC(=O)CS2)c2ccccc21	ALDH1A1 inh 11.2µM
COc1ccc(-c2c(-c3ccc(OCC(=O)NN)cc3O)n[nH]c2C(F)(F)F)cc1	ALDH1A1 inh 12.6µM
CC1=C(C)C(=O)C(CCCCC#CCCCC#CCO)=C(C)C1=O	ALDH1A1 inh 14.1µM, Sfp inh inconclusive, Coupling enz -59.1, NPSR antagonist inconclusive, JMJD2E inh inconclusive
CCCCC1CCC(C(=O)NCC(c2ccco2)N2CCOCC2)CC1 (configuration not stated)	none (no result: ALDH1A1 inh, NPSR antagonist, JMJD2E inh, RGS12 GoLoco inh)
CS/C(=N\S(=O)(=O)c1ccc(Cl)cc1)c1ccccc1	none
O=C1CNC(=O)/C1=C/c1ccc(O)cc1	ALDH1A1 inh 32µM, JMJD2E inh inconclusive
COc1ccc(N2C(=O)CC(Sc3nnc(-c4ccccc4)o3)C2=O)cc1 (configuration not stated)	ALDH1A1 inh 1.8µM, Sfp inh 56µM, NPSR antagonist inconclusive
CC(=O)OCC1(C)CN(c2ccccc2)NC1=O (configuration not stated)	ALDH1A1 inh 10µM
Cc1cc(N(CC(=O)NC(C)C)S(C)(=O)=O)ccc1Br	none
CCC(C)(C)C1CCC(=NNc2nc3ccccc3[nH]2)CC1 (configuration not stated)	none
COc1cc2c(cc1OC)C(c1ccc(-c3ccccc3Cl)o1)=NCC2	NPSR antagonist inconclusive
CC1=C(/C=C/C(C)=C/C=C/C(C)=C/C=O)C(C)(C)CCC1	ALDH1A1 inh 22µM (no result: Sfp inh, Coupling enz, NPSR antagonist, JMJD2E inh)
CC(C)(C)C1CCC(=NNC(=O)c2cc3c(s2)CCCC3)CC1 (configuration not stated)	ALDH1A1 inh 4µM
COc1cc2ncnc(Nc3cccc(Cl)c3)c2cc1OC	Sfp inh 56.2µM!, JMJD2E inh inconclusive, RGS12 GoLoco inh 2µM!
COc1cc(NC(=O)CN2C(=O)COc3ccc(S(=O)(=O)N4CCCC4)cc32)cc(OC)c1	none (no result: ALDH1A1 inh, NPSR antagonist, JMJD2E inh, RGS12 GoLoco inh)
Cc1cccc(C)c1-n1nnnc1-c1cnccc1C(F)(F)F	ALDH1A1 inh 20µM
Cc1ccccc1NC(=S)/C(=C(\[O-])c1ccc(C)c([N+](=O)[O-])c1)[n+]1ccccc1	none
CN1CCC(=O)N(CCOc2ccccc2)CC1	none (no result: ALDH1A1 inh, NPSR antagonist, JMJD2E inh, RGS12 GoLoco inh)
CSc1nc2nc3c(cc2c(=O)n1-c1ccccc1)COC(C)(C)C3	ALDH1A1 inh 14µM, JMJD2E inh inconclusive
COc1ccc(C(C)n2c(C)c3c(C)nnc(C)c3c2C)cc1 (configuration not stated)	ALDH1A1 inh inconclusive, JMJD2E inh inconclusive
COc1ncc2nc(CCc3ccccc3)c(=O)n(C3CC3)c2n1	ALDH1A1 inh 19µM (no result: NPSR antagonist, JMJD2E inh)
CC(C)(CNC(=O)CCC1CCCC1)CNC(=O)CCC1CCCC1	none (no result: ALDH1A1 inh, Coupling enz, NPSR antagonist, JMJD2E inh, RGS12 GoLoco inh)
Cn1c(COc2ccccc2)nnc1SCC(=O)Nc1ccc(N2CCOCC2)cc1	none (no result: ALDH1A1 inh, NPSR antagonist, JMJD2E inh, RGS12 GoLoco inh)
COc1ccc(CNCC(=O)Nc2cc(OC)cc(OC)c2)cc1	none (no result: ALDH1A1 inh, NPSR antagonist, JMJD2E inh, RGS12 GoLoco inh)
COc1ccc(-c2cc3ncc(C(C)=O)c(C)n3n2)cc1	ALDH1A1 inh inconclusive
CCOC(=O)c1c(NC(=O)C2=C(C)NC(=S)NC2c2ccc(CC)cc2)sc(C)c1C (configuration not stated)	ALDH1A1 inh 28µM, JMJD2E inh inconclusive
Cc1ccc(NC(=S)Nc2ccc3nc(-c4ccccn4)c(-c4ccccn4)nc3c2)cc1C	ALDH1A1 inh 17.8µM, Coupling enz -53.1, JMJD2E inh inconclusive
COC(=O)CCC(=O)OC1(C)C(=O)C=C2C=C(c3ccc(C#N)cc3)OC=C2C1=O (configuration not stated)	none (no result: NPSR antagonist)
Cc1sc2c(c1C)C(=O)NC(c1cccc(O)c1)N2 (configuration not stated)	Sfp inh 39.8µM, NPSR antagonist inconclusive
CCN1C/C(=C\c2cccc(C)c2)c2nc3ccccc3c(C(=O)O)c2C1	Sfp inh 79µM, JMJD2E inh inconclusive
COc1ccc(N2CCC(CNC(=O)Nc3ccc(Cl)cc3)C2)cc1 (configuration not stated)	ALDH1A1 inh 5.62µM
CN(C)CCCN(C(=O)c1ccc2c(c1)CCCC2)c1nc2c(F)cccc2s1	Sfp inh 40µM, Coupling enz -37
Cc1ccc(O)c(N=Cc2ccc(C)s2)c1	Sfp inh 56.2µM, JMJD2E inh inconclusive

Screening data deposited in PubChem by National Center for Advancing Translational Sciences (NCATS).
